In all, about 310,000 compounds went through this assay and about 14,000 (4.5%) showed an effect of 50% or more. The effect is printed as a negative number. For the sample, strong results were picked, then their nearest neighbours and some compounds at random.
Molecular target: human ether-à-go-go-related gene (hERG) potassium channel (human, UniProt Q12809)
Assay: primary screen, population patch clamp on CHO cells stably expressing hERG; higher = less effect of the substance
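Further: peak tail current of the secondary pulse compared with the same well before compound.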

Chain of human ether-à-go-go-related gene (hERG) potassium channel (Q12809 whole entry, looked up): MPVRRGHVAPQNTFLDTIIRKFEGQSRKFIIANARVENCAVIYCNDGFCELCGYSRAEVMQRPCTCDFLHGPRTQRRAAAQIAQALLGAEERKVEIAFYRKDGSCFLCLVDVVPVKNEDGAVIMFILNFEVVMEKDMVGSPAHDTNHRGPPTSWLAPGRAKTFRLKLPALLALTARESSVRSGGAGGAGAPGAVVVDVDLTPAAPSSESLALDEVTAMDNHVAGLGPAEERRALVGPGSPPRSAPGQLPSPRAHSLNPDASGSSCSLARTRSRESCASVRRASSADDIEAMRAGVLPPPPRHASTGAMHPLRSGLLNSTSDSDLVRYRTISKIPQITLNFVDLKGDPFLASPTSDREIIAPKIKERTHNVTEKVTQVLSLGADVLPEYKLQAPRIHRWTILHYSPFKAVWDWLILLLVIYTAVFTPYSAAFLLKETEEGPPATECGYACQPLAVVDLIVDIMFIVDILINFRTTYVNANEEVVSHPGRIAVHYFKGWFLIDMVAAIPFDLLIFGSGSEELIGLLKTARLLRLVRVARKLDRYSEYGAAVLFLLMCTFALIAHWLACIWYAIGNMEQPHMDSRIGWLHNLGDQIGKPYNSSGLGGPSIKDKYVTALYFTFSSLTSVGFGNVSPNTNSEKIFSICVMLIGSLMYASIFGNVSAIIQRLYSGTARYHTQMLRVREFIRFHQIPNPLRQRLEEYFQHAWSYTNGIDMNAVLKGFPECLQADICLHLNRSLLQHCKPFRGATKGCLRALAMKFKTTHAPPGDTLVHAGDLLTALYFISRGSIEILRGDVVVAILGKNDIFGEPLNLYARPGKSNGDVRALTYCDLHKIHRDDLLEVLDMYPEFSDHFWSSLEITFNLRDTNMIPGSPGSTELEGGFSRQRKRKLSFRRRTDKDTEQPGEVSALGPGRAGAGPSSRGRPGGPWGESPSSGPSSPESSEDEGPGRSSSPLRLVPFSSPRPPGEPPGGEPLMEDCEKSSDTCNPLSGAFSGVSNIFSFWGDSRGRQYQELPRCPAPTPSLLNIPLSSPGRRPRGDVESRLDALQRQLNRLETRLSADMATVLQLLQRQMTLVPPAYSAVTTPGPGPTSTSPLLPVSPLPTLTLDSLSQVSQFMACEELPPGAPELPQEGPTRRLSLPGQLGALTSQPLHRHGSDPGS

| SMILES | hERG current change (%, negative = inhibition) at 10uM [%] |
| --- | --- |
| COc1ccc(N(C(C)C(=O)N/N=C/c2ccc(OCC(C)C)cc2)S(C)(=O)=O)cc1 (stereo not shown) | -9.12 |
| O=C(CCCN1CCC(NC(=O)c2ccccc2)CC1)c1ccc(Cl)cc1 | -77.8 |
| CCCCCCc1cc2cc(C(=O)OCC)c(=O)oc2cc1O | 23.3 |
| O=C(Nc1nccs1)C1CCN(S(=O)(=O)c2ccc(F)cc2)CC1 | 2.1 |
| Cc1ccccc1CC1(CO)CCCN(Cc2ccccc2Cl)C1 (stereo not shown) | -25.6 |
| Cc1ccc(CNC(=O)c2ccc(Cl)c(S(=O)(=O)N3CCCCC3)c2)cc1 | -27.3 |
| CCCCc1ccc(-c2nc(-c3ccncc3)no2)cc1 | 16 |
| O=C(c1cccc(C(F)(F)F)c1)C1CCCN(Cc2ccc(OCCO)cc2)C1 (stereo not shown) | -69.8 |
| CNc1ccc(Br)cc1C(O)c1ccccc1 (stereo not shown) | -3.18 |
| CCCC(c1nnnn1C(C)(C)CC)N1CCN(C(=O)c2ccco2)CC1.Cl (stereo not shown) | -54 |
| CC1CCC(N2CCN(c3ccc([N+](=O)[O-])cc3)CC2)CC1 (stereo not shown) | -74.8 |
| Cc1ccc(CC(=O)N2CC(C)OC(C)C2)cc1 (stereo not shown) | 9.85 |
| Cc1cccn2c(=O)c3cc(C(=O)NC4CCCC4)c(=N)n(CC4CCCO4)c3nc12 (stereo not shown) | -74.4 |
| COc1ccc(C(=O)N2N=C(c3ccc(NS(C)(=O)=O)cc3)CC2c2cccs2)cc1 (stereo not shown) | -10.6 |
| CCCN(CCC)CCCNC(=O)C(NS(=O)(=O)c1ccc2c(c1)CCC(=O)N2)c1ccccc1 (stereo not shown) | 20.5 |
| CC(=O)c1ccc(S(=O)(=O)N2CCC(c3nc4ccccc4[nH]3)CC2)cc1 | -54.3 |
| Cc1cccc(CCNS(=O)(=O)c2cc3c(cc2C)NC(=O)CO3)c1 | -34.4 |
| Cc1ccccc1S(=O)(=O)Nc1nc2ccccc2nc1N1CCOCC1 | 7.22 |
| O=C(Nc1cccnc1)c1cccc(-c2cc3ccccc3oc2=O)c1 | 14.5 |
| Cc1ccc(-n2cc(CN3CCC(CO)(Cc4cccc(C(F)(F)F)c4)CC3)cn2)cc1 | -76 |
| O=C(CN(C1CCCCC1)S(=O)(=O)c1ccc(Cl)cc1)NCc1cccnc1 | -74.4 |
| CCN1C(=NCCc2cccnc2)N[C@@H](c2ccccc2)C(C(=O)OC)=C1C | -51.2 |

| SMILES | hERG current change (%, negative = inhibition) at 10uM [%] |
| --- | --- |
| C[C@@]12CCC=C[C@H]1[C@H](c1ccoc1)N(Cc1ccccc1)C2=O | -8.15 |
| NC(=O)Nc1ccc(Oc2c(F)c(F)c(F)c(F)c2F)cc1 | -11.5 |
| COCCNC(=O)C(c1ccc(F)cc1)N(C(=O)CCC(=O)Nc1ccccn1)c1cccc(C)c1 (stereo not shown) | 16.2 |
| O=C(CCCN1C(=O)/C(=C/c2ccccc2Cl)SC1=S)NNC(=O)c1ccccc1Cl | 29.8 |
| COc1ccc(/C=N/NC(=O)c2ccoc2C)cc1O | -4.47 |
| CN(CCNC(=O)CN1CCN(Cc2ccccc2Cl)C1=O)Cc1ccccc1 | -30.4 |
| Cc1ccccc1NC(=O)CN(C)S(=O)(=O)c1cccs1 | 2.52 |
| COc1cc2c(cc1OC)CN(CC(=O)Nc1ccc(C#N)cc1)CC2 | -63.1 |
| CN(C)c1ccc(/C=N/N(Cc2ccccc2)c2ccccc2)cc1 | 3.54 |
| O=C(COC(=O)c1cc(S(=O)(=O)N2CCOCC2)ccc1F)NC1CCCCC1 | -2.25 |
| CCCCC(OC(=O)c1ccco1)C(=O)NCc1ccc(C)cc1 (stereo not shown) | -0.428 |
| CC(C)N(CCCNC(=O)C1CCN(C(=O)c2cc3sccc3n2C)CC1)Cc1ccccc1 | -23.2 |
| COc1ccc(Nc2cc3n(c(=O)n2)CCc2cc(OC)c(OC)cc2-3)cc1 | 4.8 |
| CCCc1cc(=O)[nH]c(SCC(=O)NN(c2ccccc2)c2ccccc2)n1 | -1.04 |
| Nc1c(Cl)cc(C2=NCCn3c2c2ccc([N+](=O)[O-])cc2[n+]3[O-])cc1Cl | -54.8 |
| O=C(NCCNC(=O)c1ccc(F)cc1)c1ccc(F)cc1 | 0.397 |
| C=C(C)c1cccc(C(C)(C)NC(=O)Nc2ccc(OC)cc2)c1 | 8.48 |
| O=C(CSc1ccccc1)Nc1ccc(N2CCN(c3ccccc3)CC2)c(F)c1 | 10.9 |
| CN(C)Cc1c(C(=O)N/N=C/C=C/c2ccccc2)nnn1-c1nonc1N | -24.9 |
| O=C(Nc1ccccc1)c1ccccc1Oc1ccc(C(F)(F)F)cc1[N+](=O)[O-] | 9.75 |
| CCc1cc(C(=O)N2CCCC(CCC(=O)N3CCN(c4ccccn4)CC3)C2)no1 (stereo not shown) | -17.4 |
| CCOc1ccc(NC(=O)CN2CC(c3ccccc3)CC2=O)cc1 (stereo not shown) | -19.9 |

| SMILES | hERG current change (%, negative = inhibition) at 10uM [%] |
| --- | --- |
| Cc1cc(C)cc(NC(=S)N(CCN2CCCCC2)Cc2ccco2)c1 | -74.4 |
| O=C(Nc1ccnn1C1CCN(Cc2cccc(F)c2F)CC1)C1CCCC1 | -23.2 |
| COc1ccc(CN2CCN(C(=O)CCC(=O)Nc3nnc(CC(C)C)s3)CC2)cc1F | -17.9 |
| Cc1cccc(N2CCN(C(=O)c3ccc4nc(-c5ccco5)c(-c5ccco5)nc4c3)CC2C)c1 (stereo not shown) | 2.44 |
| CCOc1ccc(NCc2cccn2-c2nnc(N3CCC(C(=O)NCCCN4CCCCC4CC)CC3)s2)cc1 (stereo not shown) | -68 |
| COc1ccc(-c2c(C)n([O-])c3c([n+]2=O)CCCC3)c(OC)c1 | 6.26 |
| COc1ccc(C=O)cc1OS(=O)(=O)c1ccccc1[N+](=O)[O-] | -3.35 |
| CN(C)c1ccc(/C=C(\NC(=O)c2ccccc2)C(=O)NCCCN2CCOCC2)cc1 | -10.4 |
| Cc1ccc(N(Cc2ccccc2)C(=O)c2ccc(S(=O)(=O)N3CCOCC3)cc2)cc1 | -28.5 |
| O=C(CN1CCCCC1)Nc1ccccc1-c1ccccc1 | -9.07 |
| COc1cc(OC)cc(C(=O)O/N=C(\N)c2ccccn2)c1 | 7.21 |
| Cc1ccccc1C(=O)c1cccn1CC(=O)NCCN1CCN(c2cccc(C)c2C)CC1 | -69.5 |
| O=C1O/C(=C/c2ccccc2)c2ccccc21 | -3.12 |
| Cc1nc2c3cc(F)ccc3n(CCN3CCCCC3)c2s1.Cl | -69.9 |
| CCn1cc(S(=O)(=O)NC(C)c2cc(OC)ccc2OC)cn1 (stereo not shown) | 1.25 |
| Cc1ccc([N+](=O)[O-])cc1N=C(c1ccc([N+](=O)[O-])cc1)N1CCOCC1 | -20.8 |
| Cc1cccc(OCC(=O)N2CCC(N3CCCCCC3)CC2)c1 | -11.2 |
| N=c1c(C(=O)NC2CCCC2)cc2c(=O)n3ccccc3nc2n1C1CCCCC1 | -79 |
| O=c1oc2cc(OCc3c(F)c(F)c(F)c(F)c3F)ccc2cc1-c1ccccn1 | 14 |
| CCCCNC(=O)N(O)C1N(/N=C/c2ccccc2F)C(=S)SC1(C)C (stereo not shown) | 16.5 |
| CC1(C)C(=O)C=C[C@]2(C)[C@H]3CC[C@@]4(C)[C@H](c5ccoc5)OC(=O)[C@H]5O[C@]54[C@]3(C)[C@H](O)C[C@@H]12 | 8.63 |
| CCC(c1nnnn1CCc1ccccc1)N1CCN(C(=O)c2ccco2)CC1.Cl (stereo not shown) | -28 |

| SMILES | hERG current change (%, negative = inhibition) at 10uM [%] |
| --- | --- |
| COc1ccc(C2N(C(=O)c3ccccc3)CCN2C(=O)c2ccc(C)cc2)cc1 (stereo not shown) | -24.9 |
| Cc1nc(C)c(-c2ccc(SCc3ccccc3F)nn2)s1 | 4.94 |
| O=C(COc1ccc(Cl)cc1)Nc1cccc(-c2ccc(N3CCOCC3)nn2)c1 | 0.684 |
| CC(C)C(NC(=O)CSCc1ccc([N+](=O)[O-])cc1)C(C)C | -40.2 |
| COc1ccccc1CN(C)C(=O)c1ccc(S(=O)(=O)NCc2ccco2)cc1 | -14.9 |
| Cc1cc(C)nc(NC2=NCC(=O)N2c2ccccc2Br)n1 | 8.96 |
| CCc1ccc(NC(=O)CN(c2cc(C)cc(C)c2)S(=O)(=O)c2c(C)[nH]c(=O)[nH]c2=O)cc1 | -33.7 |
| Cl.O=C(O)C1=CCCNC1 | -54.4 |
| COc1cc(CN2CCCC(CO)(Cc3cccc(Cl)c3)C2)cc2c1OCO2 (stereo not shown) | -68.1 |
| CC1CN(C(=O)c2ccc(CNS(=O)(=O)c3cccc(C(F)(F)F)c3)cc2)CC(C)O1 (stereo not shown) | 9.72 |
| CCOC(=O)c1ccc(N2CN(CC)CNC2=S)cc1 | 7.25 |
| Cc1nn(CC(=O)N2CCN(C34CC5CC(CC(C5)C3)C4)CC2)c(C)c1[N+](=O)[O-] | -1.7 |
| Cn1nnnc1SCC(=O)N1CCN(c2cccc(Cl)c2)CC1 | -26.8 |
| COC(C(=O)Nc1ccnn1C1CCN(Cc2cnn(C(C)C)c2)CC1)c1ccccc1 (stereo not shown) | -2.06 |
| COc1ccc(C2c3ccc(O)cc3Oc3ncn(CCCO)c(=N)c32)cc1 (stereo not shown) | -22.8 |
| Cc1cccc(N(CC(=O)NCC2CCCO2)C(=O)CCC(=O)Nc2nccs2)c1 (stereo not shown) | 12.9 |
| COCC(=O)N1CCC(Oc2ccc(C(=O)NC(C)c3csc(C)n3)cc2)CC1 (stereo not shown) | 10.4 |
| COc1ccc(N2CCN(C(=O)CCc3nnc4ccc(N5CCOCC5)nn34)CC2)cc1 | -5.83 |
| COc1ccc(CCNC(=O)CSc2nnc(-c3ccccc3)c3ccccc23)cc1OC | -20 |
| Cc1cc(C)n(Cc2ccc(C(=O)O)o2)n1 | 11.5 |
| COC(=O)c1cc2c(C)nn(-c3ccccc3)c2s1 | 2.91 |
| Clc1cccc(N/N=C/c2ccncc2)c1 | -10.2 |
